# Records with an inconclusive call do not appear. Activity calls are given as the source filed them. Unless noted, the call rests on the fitted dose curve.
# How the values were obtained:
# [1] = biological target: Glucocorticoid receptor (Homo sapiens) (UniProt P04150); experiment: qHTS assay for small molecule agonists of glucocorticoid receptor signaling (AID 588532; active means well fitted curve in the direction sought with a large enough effect in the signal ratio, with a control signal flat; the % refers to the signal ratio;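 further: 100% = dexamethasone at 0.1 µM and 0% = DMSO only wells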); conditions: HeLa MMTV-bla, beta-lactamase ratio, agonist, 18 h; activation: stronger effect = higher value, percent of dexamethasone control, DMSO zero
# Sequence of Glucocorticoid receptor (Homo sapiens) (P04150 whole entry, looked up): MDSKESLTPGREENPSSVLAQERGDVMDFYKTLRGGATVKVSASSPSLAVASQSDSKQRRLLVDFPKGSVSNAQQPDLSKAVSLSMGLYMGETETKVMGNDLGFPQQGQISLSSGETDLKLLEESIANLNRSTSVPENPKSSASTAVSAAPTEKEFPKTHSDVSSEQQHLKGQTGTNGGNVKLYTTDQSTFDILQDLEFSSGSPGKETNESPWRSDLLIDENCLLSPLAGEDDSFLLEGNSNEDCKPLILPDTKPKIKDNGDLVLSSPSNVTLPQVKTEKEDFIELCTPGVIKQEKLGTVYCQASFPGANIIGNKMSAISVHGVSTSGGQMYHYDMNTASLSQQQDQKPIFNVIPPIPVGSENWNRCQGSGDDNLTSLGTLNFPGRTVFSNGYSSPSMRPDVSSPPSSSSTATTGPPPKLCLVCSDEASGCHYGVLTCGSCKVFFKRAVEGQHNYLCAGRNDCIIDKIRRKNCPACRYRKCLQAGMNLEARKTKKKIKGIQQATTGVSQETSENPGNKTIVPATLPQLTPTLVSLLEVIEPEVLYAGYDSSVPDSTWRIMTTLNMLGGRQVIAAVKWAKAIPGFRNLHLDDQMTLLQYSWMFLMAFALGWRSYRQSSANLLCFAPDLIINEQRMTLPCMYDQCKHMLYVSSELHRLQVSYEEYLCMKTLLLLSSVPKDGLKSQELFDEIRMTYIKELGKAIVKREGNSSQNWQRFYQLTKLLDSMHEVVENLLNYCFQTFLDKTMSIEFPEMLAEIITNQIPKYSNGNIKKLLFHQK
# In short: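 Cells were plated and rested 3-5 h at 37 C, compounds were added in titration and incubated 18 h, then CCF4 substrate was loaded for 2 h at RT before reading blue/green fluorescence. EC50 came from Hill-equation fitting.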
# [2] = biological target: Glucocorticoid receptor (Homo sapiens) (UniProt P04150); experiment: qHTS assay for small molecule antagonists of glucocorticoid receptor signaling (AID 588533; active means well fitted inhibition curve with a large enough effect in the signal ratio, with a control signal flat, not every such curve was filed as active; the % refers to the signal ratio; further: on the % scale 0 is the no-effect control and ±100 the full control effect)
# In short: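 Antagonist-mode qHTS: compound titrations added to GRE-bla HeLa cells, then dexamethasone 2 nM final; 18 h, 37 C. CCF4 FRET fluorescence normalized to dexamethasone and DMSO; IC50 from Hill fit.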
# [3] = biological target: Peroxisome proliferator-activated receptor delta (Homo sapiens) (UniProt Q03181); experiment: qHTS assay for small molecule agonists of peroxisome proliferator-activated receptor delta signaling (AID 588534);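 further: 0% = DMSO basal wells and 100% = positive control agonist at 10 µM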
# Sequence of Peroxisome proliferator-activated receptor delta (Homo sapiens) (Q03181 whole entry, looked up): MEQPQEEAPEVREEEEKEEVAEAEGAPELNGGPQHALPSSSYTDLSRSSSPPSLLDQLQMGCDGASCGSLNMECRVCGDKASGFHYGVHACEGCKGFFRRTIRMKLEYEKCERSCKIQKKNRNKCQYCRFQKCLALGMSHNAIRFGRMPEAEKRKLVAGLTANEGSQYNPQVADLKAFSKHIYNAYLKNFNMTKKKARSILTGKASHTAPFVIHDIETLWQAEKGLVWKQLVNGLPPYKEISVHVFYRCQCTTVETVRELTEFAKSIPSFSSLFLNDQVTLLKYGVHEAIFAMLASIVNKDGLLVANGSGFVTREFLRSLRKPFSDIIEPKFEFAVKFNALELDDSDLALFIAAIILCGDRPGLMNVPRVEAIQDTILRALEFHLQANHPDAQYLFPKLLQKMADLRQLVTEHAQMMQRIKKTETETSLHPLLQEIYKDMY
# In short: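 Agonist-mode qHTS; reporter cells, 5 hrs 37 C pre-incubation; compound titration, 18 hrs 37 C; CCF4 dye, 2 hrs RT; fluorescence read. EC50/efficacy via Hill fit.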
# [4] = qHTS assay for small molecule antagonists of peroxisome proliferator-activated receptor delta signaling (AID 588535; active means well fitted inhibition curve with a large enough effect in the signal ratio, with a control signal flat, not every such curve was filed as active; the % refers to the signal ratio;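 on max response: cells co-treated with a PPAR-delta agonist as stimulator during compound exposure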); conditions: HEK293T PPARd-UAS-bla, beta-lactamase FRET ratio, 18 h; 460 nm channel
# In short: (§1)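 Fluorescence from CCF4-loaded GeneBLAzer PPAR-delta-UAS-bla HEK293T cells (2 hrs RT loading) quantified reporter inhibition after an 18 hr, 37 C compound exposure across a titration.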
# [5] = biological target: Peroxisome proliferator-activated receptor delta (Homo sapiens) (UniProt Q03181); experiment: as above
# In short: as §1
# [6] = biological target: Vitamin D3 receptor (Homo sapiens) (UniProt P11473); experiment: qHTS assay for small molecule antagonists of vitamin D receptor signaling (AID 588541);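 further: receptor activated by calcitriol during compound treatment; series mostly up to about 77 µM; on the % scale 0 is the no-effect control and ±100 the full control effect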
# Sequence of Vitamin D3 receptor (Homo sapiens) (P11473 whole entry, looked up): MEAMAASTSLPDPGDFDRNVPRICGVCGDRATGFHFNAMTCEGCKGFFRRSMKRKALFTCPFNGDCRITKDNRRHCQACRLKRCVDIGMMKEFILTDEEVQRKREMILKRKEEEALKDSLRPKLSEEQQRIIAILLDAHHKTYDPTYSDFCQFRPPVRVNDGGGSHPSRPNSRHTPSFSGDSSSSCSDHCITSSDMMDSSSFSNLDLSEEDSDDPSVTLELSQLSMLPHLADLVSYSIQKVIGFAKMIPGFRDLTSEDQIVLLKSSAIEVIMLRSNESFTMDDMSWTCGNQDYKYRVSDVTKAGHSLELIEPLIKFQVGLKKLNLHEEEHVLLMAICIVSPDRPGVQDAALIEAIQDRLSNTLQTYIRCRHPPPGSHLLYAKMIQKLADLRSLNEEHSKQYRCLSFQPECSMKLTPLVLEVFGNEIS
# In short: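 VDR-UAS-bla HEK293T cells in 2% charcoal-stripped FBS were stimulated with 1-alpha,25-dihydroxyvitamin D3 (3 nM final) plus compound for 16 h at 37 C. The beta-lactamase CCF4 readout was normalized to 50 nM agonist and DMSO, and Hill fits gave IC50.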
# [7] = biological target: Vitamin D3 receptor (Homo sapiens) (UniProt P11473); experiment: qHTS assay for small molecule agonists of vitamin D receptor signaling (AID 588543);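 further: 0% = DMSO basal and 100% = reference agonist control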
# In short: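 Reporter cells (HEK293T, VDR-UAS-bla) were seeded in medium with 2% charcoal-stripped serum and incubated 5 h, then compounds in concentration series were added for 16 h at 37 °C. Stimulation was scaled between DMSO basal and 50 nM 1α,25-dihydroxyvitamin D3.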
# [8] = qHTS assay for small molecule agonists of retinoid X receptor alpha signaling (AID 588544); conditions: HEK293T RXRa-UAS-bla, beta-lactamase reporter, 18 h; 530 nm emission;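 on activation: 0% = DMSO basal wells and 100% = reference agonist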
# [9] = biological target: Retinoic acid receptor RXR-alpha (Homo sapiens) (UniProt P19793); experiment: as above
# Sequence of Retinoic acid receptor RXR-alpha (Homo sapiens) (P19793 whole entry, looked up): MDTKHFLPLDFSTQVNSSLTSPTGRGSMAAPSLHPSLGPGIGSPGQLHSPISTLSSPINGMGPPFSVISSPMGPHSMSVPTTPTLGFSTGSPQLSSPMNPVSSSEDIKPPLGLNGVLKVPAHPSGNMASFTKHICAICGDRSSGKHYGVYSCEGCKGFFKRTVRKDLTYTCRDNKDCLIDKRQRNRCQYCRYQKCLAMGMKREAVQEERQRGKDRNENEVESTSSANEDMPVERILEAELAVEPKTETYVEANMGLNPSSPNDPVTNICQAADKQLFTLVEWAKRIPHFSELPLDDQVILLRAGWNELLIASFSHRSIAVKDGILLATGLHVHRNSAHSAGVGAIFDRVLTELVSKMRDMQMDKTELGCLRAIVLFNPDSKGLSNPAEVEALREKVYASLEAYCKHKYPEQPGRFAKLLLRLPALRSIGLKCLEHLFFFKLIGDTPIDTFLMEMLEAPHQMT
# [10] = biological target: Thyroid hormone receptor beta (Homo sapiens) (UniProt P10828); experiment: qHTS assay for small molecule agonists of thyroid hormone receptor beta signaling (AID 588545)
# Sequence of Thyroid hormone receptor beta (Homo sapiens) (P10828 whole entry, looked up): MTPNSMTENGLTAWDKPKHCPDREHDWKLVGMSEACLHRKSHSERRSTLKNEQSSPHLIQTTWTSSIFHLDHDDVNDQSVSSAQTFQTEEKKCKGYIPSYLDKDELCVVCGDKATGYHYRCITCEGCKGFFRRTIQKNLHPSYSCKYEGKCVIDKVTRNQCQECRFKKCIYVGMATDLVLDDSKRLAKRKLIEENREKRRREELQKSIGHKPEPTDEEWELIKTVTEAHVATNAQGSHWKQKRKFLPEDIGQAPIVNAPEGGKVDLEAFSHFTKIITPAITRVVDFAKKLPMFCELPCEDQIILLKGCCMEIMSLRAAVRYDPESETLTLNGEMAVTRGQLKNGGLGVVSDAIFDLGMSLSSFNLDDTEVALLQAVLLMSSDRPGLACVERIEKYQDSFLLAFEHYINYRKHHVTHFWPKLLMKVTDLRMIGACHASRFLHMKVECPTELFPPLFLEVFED
# In short: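 HEK 293 TR-UAS-bla; agonist mode; 18 hrs, 37 C; CCF4, ex 405/em 460 and 530 nm; norm. T3 10 nM = 100%, DMSO = 0%; Hill fit → EC50, efficacy.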
# [11] = qHTS assay for small molecule antagonists of retinoid X receptor alpha signaling (AID 588546; active means well fitted inhibition curve with a large enough effect in the signal ratio, with a control signal flat, not every such curve was filed as active; the % refers to the signal ratio;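 further: cells stimulated with 9-cis-retinoic acid as agonist; on the % scale 0 is the no-effect control and ±100 the full control effect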); conditions: HEK293T RXRa-UAS-bla, beta-lactamase ratio, antagonist mode; measured here: W530 green channel, cytotoxicity proxy
# In short: (§2)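 Beta-lactamase reporter inhibition, read as CCF4 fluorescence ratio (ex 405, em 460/530 nm) after 2 h at RT. HEK293T UAS-bla cells, 2500/well, were stimulated with 9-cis-RA at 500 or 100 nM final alongside test compound for 18 h at 37 C.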
# [12] = biological target: Retinoic acid receptor RXR-alpha (Homo sapiens) (UniProt P19793); experiment: as above; conditions: HEK293T RXRa-UAS-bla, beta-lactamase ratio, antagonist mode
# In short: as §2
# [13] = qHTS assay for small molecule activators of the p53 signaling pathway (AID 651743; active means well fitted activation curve with a large enough effect in the signal ratio, not every such curve was filed as active; the % refers to the signal ratio; further: series mostly up to about 92 µM; % of control where 0% means no effect); conditions: HCT-116 p53RE-bla, beta-lactamase FRET ratio, 16 h; activation: stronger effect = higher value
# In short: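 Following 16 hours of compound exposure at 37 C, HCT-116 cells bearing the p53RE-bla reporter were loaded with LiveBLAzer B/G FRET substrate for 2 hours at room temperature and fluorescence intensity was recorded.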
# [14] = qHTS assay for small molecule activators of the nuclear factor-kappa B (NF-kB) signaling pathway (AID 651749; active means well fitted activation curve with a large enough effect in the signal ratio; the % refers to the signal ratio; further: series mostly up to about 77 µM; % of control where 0% means no effect); conditions: NF-kB-bla ME-180 cells, beta-lactamase FRET ratio, 16 h; activation: stronger effect = higher value
# In short: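 In this qHTS format, compounds acting as activators increase NF-kB-driven beta-lactamase in ME-180 cells, measured as disrupted FRET after 16 hr exposure at 37C and 5% CO2.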
# [15] = biological target: Peroxisome proliferator-activated receptor alpha (Homo sapiens) (UniProt Q07869); experiment: qHTS assay for small molecule agonists of the peroxisome proliferator-activated receptor alpha (PPARalpha) signaling pathway (AID 651778; active means well fitted curve in the direction sought with a large enough effect; an effect the other way counts as inactive or inconclusive; further: potency means the concentration at half of the fitted maximal effect; on max response: % of control where 0% means no effect); conditions: PathHunter PPARalpha complementation, chemiluminescence, 6 h; max response: stronger effect = higher value
# Sequence of Peroxisome proliferator-activated receptor alpha (Homo sapiens) (Q07869 whole entry, looked up, the tested form may be a part): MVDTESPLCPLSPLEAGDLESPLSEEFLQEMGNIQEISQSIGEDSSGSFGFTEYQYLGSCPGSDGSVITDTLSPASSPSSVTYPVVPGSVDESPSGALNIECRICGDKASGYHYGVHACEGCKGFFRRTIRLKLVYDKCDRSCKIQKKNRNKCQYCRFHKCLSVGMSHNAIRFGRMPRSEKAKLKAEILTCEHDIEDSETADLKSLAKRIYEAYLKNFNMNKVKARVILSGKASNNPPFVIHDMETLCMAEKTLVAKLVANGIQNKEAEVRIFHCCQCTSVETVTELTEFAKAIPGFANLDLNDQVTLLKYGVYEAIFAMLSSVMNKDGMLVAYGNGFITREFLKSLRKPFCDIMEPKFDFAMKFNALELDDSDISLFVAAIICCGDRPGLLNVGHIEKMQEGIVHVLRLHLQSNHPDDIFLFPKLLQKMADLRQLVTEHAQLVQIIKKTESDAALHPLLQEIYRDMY
# In short: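 Enzyme-fragment complementation assay in which ligand-bound PPARalpha translocates and forms an active enzyme that generates chemiluminescence. Cells were plated overnight, exposed to compound for 6 hr at 37 C, and then given detection reagent for 60 min at room temperature.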
# [16] = qHTS assay for small molecule agonists of the antioxidant response element (ARE) signaling pathway measured by Nrf2-dependant transcriptional activity (AID 720636; active means well fitted curve in the direction sought with a large enough effect in the repeat runs; an effect the other way counts as inactive or inconclusive; further: % of control where 0% means no effect)
# In short: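 ARE-luc HepG2 cells carrying an Nrf2-responsive luciferase reporter were plated in medium with 1% dialyzed FBS, left 6 hr at 37 C to attach, then exposed to compound for 16 hr. Luciferase luminescence was read after ONE-Glo addition.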
# [17] = qHTS assay for small molecule agonists of the antioxidant response element (ARE) signaling pathway measured by Nrf2-dependant transcriptional activity - cell viability counter screen (AID 720653; active means well fitted curve in the direction sought with a large enough effect in the repeat runs; an effect the other way counts as inactive or inconclusive; further: on the % scale 0 is the no-effect control and ±100 the full control effect); conditions: ARE-bla HepG2 viability, CellTiter-Glo ATP luminescence, 16 h; max response: stronger effect = lower value
# In short: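 ARE-bla HepG2 cells treated with compounds for 16 h at 37C; this counter screen measures viability as intracellular ATP by CellTiter-Glo luminescence after 30 min at room temperature.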
# [18] = qHTS assay for cell viability of HEK293 cells (AID 743288; active means well fitted curve in the direction sought with a large enough effect; an effect the other way counts as inactive or inconclusive; further: on the % scale 0 is the no-effect control and ±100 the full control effect; nearly all actives have a fitted effect of over 50% in size); conditions: ATP luminescence (CellTiter-Glo), 18 h; max response: stronger effect = lower value
# In short: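 Viable-cell counts were inferred from luciferase-based ATP content in HEK293 cells seeded at 2,000/well, pre-incubated ≥5 h, then dosed with DMSO-solubilised compounds for 18 h at 37 C.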
# [19] = qHTS assay for cell viability of the p53RE-bla HCT-116 cell line (AID 743292; active means well fitted curve in the direction sought with a large enough effect; an effect the other way counts as inactive or inconclusive; further: on the % scale 0 is the no-effect control and ±100 the full control effect; nearly all actives have a fitted effect of over 55% in size)
# In short: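 CellSensor p53RE-bla HCT-116 cells, 4,000/well, preincubated 5 h at 37 C, then exposed to compounds in DMSO for 16 h at 37 C. Viability read as CellTiter-Glo luminescence (intracellular ATP) after 30 min at room temperature.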
# [20] = biological target: Nuclear receptor subfamily 1 group I member 2 (Rattus norvegicus) (UniProt Q9R1A7); experiment: qHTS assay for small molecule activators of the rat pregnane X receptor (rPXR) signaling pathway (AID 651751; call rule not given here; further: 0% is about no effect); conditions: rPXR reporter cells, luciferase (One-Glo), 24 h
# Sequence of Nuclear receptor subfamily 1 group I member 2 (Rattus norvegicus) (Q9R1A7 whole entry, looked up): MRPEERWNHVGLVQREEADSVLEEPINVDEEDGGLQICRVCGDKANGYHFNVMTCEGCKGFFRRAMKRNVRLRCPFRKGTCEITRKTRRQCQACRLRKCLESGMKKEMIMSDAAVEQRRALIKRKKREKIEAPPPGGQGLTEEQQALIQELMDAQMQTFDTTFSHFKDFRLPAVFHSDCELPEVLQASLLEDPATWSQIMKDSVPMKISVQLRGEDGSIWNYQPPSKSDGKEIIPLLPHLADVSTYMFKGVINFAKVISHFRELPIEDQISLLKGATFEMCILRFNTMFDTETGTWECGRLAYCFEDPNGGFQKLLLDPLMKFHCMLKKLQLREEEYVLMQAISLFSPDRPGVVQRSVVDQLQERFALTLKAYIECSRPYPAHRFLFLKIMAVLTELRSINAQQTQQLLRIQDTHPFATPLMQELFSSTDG
# [21] = qHTS assay for small molecule activators of the human pregnane X receptor (PXR) signaling pathway (AID 720659; call rule not given here; further: 0% is about no effect)
# [22] = qHTS assay for small molecule agonists of the antioxidant response element (ARE) signaling pathway (AID 651741; active means well fitted activation curve with a large enough effect in the signal ratio; the % refers to the signal ratio; further: % of control where 0% means no effect)
# In short: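 Stably integrated ARE-beta-lactamase reporter HepG2 cells; 16 h compound incubation, 37 C; LiveBLAzer FRET substrate 2 h at room temperature; fluorescence intensity.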
# [23] = biological target: Peroxisome proliferator-activated receptor gamma (Homo sapiens) (UniProt P37231); experiment: qHTS assay for small molecule agonists of peroxisome proliferator-activated receptor gamma signaling (AID 588536; active means well fitted curve in the direction sought with a large enough effect in the signal ratio, with a control signal flat, not every such curve was filed as active; the % refers to the signal ratio;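 further: 0% = DMSO basal wells and 100% = rosiglitazone at 2 µM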)
# Sequence of Peroxisome proliferator-activated receptor gamma (Homo sapiens) (P37231 whole entry, looked up): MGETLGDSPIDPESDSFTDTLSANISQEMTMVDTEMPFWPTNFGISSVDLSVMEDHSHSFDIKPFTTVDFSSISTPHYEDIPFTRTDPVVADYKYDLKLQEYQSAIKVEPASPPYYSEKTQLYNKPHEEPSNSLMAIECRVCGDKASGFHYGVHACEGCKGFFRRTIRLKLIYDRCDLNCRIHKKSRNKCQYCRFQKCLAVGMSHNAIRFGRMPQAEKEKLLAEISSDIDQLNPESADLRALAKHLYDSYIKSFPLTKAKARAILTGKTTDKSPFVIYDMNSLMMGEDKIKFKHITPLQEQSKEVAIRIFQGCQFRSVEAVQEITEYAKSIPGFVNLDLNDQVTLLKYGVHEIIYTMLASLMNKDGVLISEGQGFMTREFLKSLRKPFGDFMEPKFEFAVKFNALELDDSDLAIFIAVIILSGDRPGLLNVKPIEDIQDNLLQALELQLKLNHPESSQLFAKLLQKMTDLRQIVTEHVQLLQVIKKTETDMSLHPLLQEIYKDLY
# In short: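 Compound treatment: 16 h, 37 C, HEK293 GeneBLAzer cells. Detection: CCF4, 2 h RT. Values: Hill-fit EC50, efficacy as % of 2 uM rosiglitazone.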
# [24] = biological target: Peroxisome proliferator-activated receptor gamma (Homo sapiens) (UniProt P37231); experiment: qHTS assay for small molecule antagonists of peroxisome proliferator-activated receptor gamma signaling (AID 588537; active means well fitted inhibition curve with a large enough effect in the signal ratio, with a control signal flat, not every such curve was filed as active; the % refers to the signal ratio;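 further: reporter cells co-stimulated with 50 nM rosiglitazone agonist during compound treatment; % of control where 0% means no effect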)
# In short: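 Fluorescence at 460 and 530 nm (405 nm excitation) reported beta-lactamase cleavage of CCF4 after 2 h room-temperature loading. HEK293 reporter cells in 1% charcoal/dextran-treated FBS had received compound and rosiglitazone for 16 h.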
# [25] = biological target: Thyroid hormone receptor beta (Homo sapiens) (UniProt P10828); experiment: qHTS assay for small molecule antagonists of thyroid hormone receptor beta signaling (AID 588547; active means well fitted inhibition curve with a large enough effect in the signal ratio, with a control signal flat, not every such curve was filed as active; the % refers to the signal ratio); conditions: TR-UAS-bla HEK293, beta-lactamase ratio, antagonist mode, 18 h
# In short: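 TR-UAS-bla GripTite HEK293 cells in 2% charcoal/dextran FBS medium; compounds 0.59 nM to 92 uM with T3 at 0.4nM final, 18 h at 37 C. Beta-lactamase read by CCF4 fluorescence (460/530 nm); Hill fits gave IC50 and efficacy.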
# [26] = qHTS assay for environmental chemicals that activate the Aryl hydrocarbon Receptor (AhR) signaling pathway (AID 651777; active means well fitted curve in the direction sought with a large enough effect; an effect the other way counts as inactive or inconclusive; further: % of control where 0% means no effect; nearly all actives have a fitted effect of over 15% in size); conditions: 1A2-DRE human hepatoma cells, luciferase, 24 h; activation: stronger effect = higher value
# In short: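 Human hepatoma 1A2-DRE cells, stably carrying a dioxin response element and CYP1A2 promoter driving luciferase, were exposed to compounds for 24 hr at 37 C and 5% CO2. Luciferase signal was then read after 30 min One-Glo at room temperature.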
smiles,measurement,setting,value
c1ccc2c(c1)oc1ccccc12,activation,[1],0.193% (inactive)
same,Potency,[2],inactive
same,outcome,[3],inactive
same,max response,[4],3.99%
same,Potency,[5],inactive
same,Potency,[6],inactive
same,outcome,[7],inactive
same,max response,[8],-6.25%
same,Potency,[9],inactive
same,Potency,[10],inactive
same,max response,[11],-9.11%
same,max response,[12],10.8% (inactive)
same,activation,[13],-2.47% (inactive)
same,activation,[14],-1.03% (inactive)
same,max response,[15],0.628% (inactive)
same,Potency,[16],inactive
same,max response,[17],-12.3% (inactive)
same,max response,[18],-8.74% (inactive)
same,Potency,[19],inactive
same,max response,[20],-0.589% (inactive)
same,outcome,[21],inactive
CCCCCCCCCCCCN,outcome,[3],inactive
c1ccc(Nc2ccccc2)cc1,outcome,[3],inactive
CC(C)(C)OOC(C)(C)CCC(C)(C)OOC(C)(C)C,Potency,[2],inactive
same,Potency,[6],inactive
same,outcome,[7],inactive
same,max response,[8],-2.41%
same,Potency,[9],inactive
same,Potency,[10],inactive
same,max response,[11],-4.8%
same,max response,[12],-1.22% (inactive)
same,Potency,[22],inactive
same,activation,[13],2.86% (inactive)
same,max response,[15],0.675% (inactive)
same,max response,[17],-14% (inactive)
same,max response,[18],0.0033% (inactive)
same,Potency,[19],inactive
same,max response,[20],-1.16% (inactive)
same,outcome,[21],inactive
COP(=O)(NC(C)=O)SC (stereo unspecified),activation,[1],-2.58% (inactive)
same,outcome,[3],inactive
same,max response,[4],-7.01%
same,Potency,[5],inactive
same,Potency,[23],inactive
same,Potency,[24],inactive
same,Potency,[6],inactive
same,outcome,[7],inactive
same,max response,[8],4.58%
same,Potency,[9],inactive
same,Potency,[10],inactive
same,max response,[11],3.46%
same,max response,[12],-12.8% (inactive)
same,activity change % (negative = inhibition),[25],-13.5% (inactive)
same,Potency,[22],inactive
same,activation,[13],-0.529% (inactive)
same,activation,[26],-1.62% (inactive)
same,max response,[15],-0.657% (inactive)
same,Potency,[16],inactive
same,max response,[17],-8.51% (inactive)
same,max response,[18],-8.22% (inactive)
same,Potency,[19],inactive
same,max response,[20],-1.19% (inactive)
same,outcome,[21],inactive
CCOC(=O)C(C)OC(=O)c1cc(Oc2ccc(C(F)(F)F)cc2Cl)ccc1[N+](=O)[O-] (stereo unspecified),activation,[1],2.93% (inactive)
same,Potency,[2],inactive
same,max response,[4],34.5%
same,Potency,[5],inactive
same,Potency,[23],inactive
same,activity change % (negative = inhibition),[25],11.5% (inactive)
same,activation,[13],0.27% (inactive)
same,activation,[14],0.301% (inactive)
same,activation,[26],4.56% (inactive)
same,Potency,[15],35.5 µM (active)
same,Potency,[16],inactive
same,max response,[17],-9.47% (inactive)
same,max response,[18],-22.9% (inactive)
same,Potency,[19],inactive
same,max response,[20],4.28% (inactive)
CCOP(=S)(OCC)SCSP(=S)(OCC)OCC,activation,[1],-1.05% (inactive)
same,Potency,[2],inactive
same,outcome,[3],inactive
same,max response,[4],36.7%
same,Potency,[5],inactive
same,Potency,[24],inactive
same,outcome,[7],inactive
same,Potency,[10],inactive
same,max response,[11],-10.3%
same,max response,[12],-4.31% (inactive)
same,activation,[13],-5.14% (inactive)
same,activation,[14],-2.5% (inactive)
same,activation,[26],3.33% (inactive)
same,max response,[15],-1.9% (inactive)
same,Potency,[16],inactive
same,max response,[17],-0.915% (inactive)
same,max response,[18],-18.3% (inactive)
same,Potency,[19],inactive
